Among all 6,200 compounds or so, about 2,900 (47%) were called active. So high a share suggests a set chosen from earlier hits. This is one part of the list. A number with no mark means an inactive call. No stated cut-off is given here; in the data, active means inhibition above about 50%; inactive means the rest.
experiment: Mycobacterium tuberculosis growth inhibition, primary screen (AID 1259343); conditions: inhibition: at 10 µM, active compounds read high; outcome: 10 uM

Structure (SMILES) | inhibition
Cc1nc(-c2c[nH]c(C(=O)NC3CCC4CCCC4C3)c2)cs1 (stereo not given) | 87.9% (active)
CCCOc1ccc(C2c3c(oc4ccc(C)cc4c3=O)C(=O)N2c2nccs2)cc1 (stereo not given) | -18.8%
O=C1C(=C2SCCS2)CCCC12CC2c1ccccc1 (stereo not given) | 50.8% (active)
O=C(Nc1ccccc1Cl)c1csc2c1CCCC2 | 50%
N#Cc1ccc(S(=O)(=O)NC(=O)c2sccc2C2CC2)cc1 | 67.6% (active)
Cc1ccc(O)c(S(=O)(=O)N2CCCc3cc(F)c(F)cc32)c1 | 3.27%
O=C(Nc1ccc(N2CCCCC2)cc1)c1ccc(Cl)s1 | 94% (active)
O=C(NCc1ccc(Cl)s1)c1ccc(Br)o1 | -14.3%
O=C(NCCc1ccc(O)cc1)Nc1cccc2c1CCCC2 | 7.1%
NC(N)=NN=Cc1ccc(-c2ccccc2)cc1 | 38.6%
N#Cc1c(Cl)c(Cl)c(Cl)c(C#N)c1Cl | 102% (active)
CC1Oc2ccccc2C=C1/C=N\Nc1nc2ccccc2[nH]1 (stereo not given) | 94.2% (active)
COc1ncc(CN2CCCC(CCc3ccccc3C(F)(F)F)C2)cn1 (stereo not given) | 77.6% (active)
Cc1cc(NC(=O)C2(C)CCOCC2)nc(C(C)C)n1 | -0.19%
OCC1O[C@H]([S-])[C@@H](O)C(O)[C@@H]1O.[Au+] (stereo not given in full) | 5.4%
CCCCCCCCc1ccc(CCC(N)(CO)CO)cc1 | 92% (active)
O=[N+]([O-])c1cc(S(=O)(=O)Nc2cc(Cl)ccc2-n2cncn2)ccc1Cl | 67.4% (active)
CCOc1cc(C2=NN(c3ccc(C)cc3)C(=O)CC2)ccc1O | 6.87%
CCc1ccc(NC(=O)COc2ccc(Br)cn2)cc1 | -1.65%
Cc1cc2ncn(Cc3ccc(C(C)C)cc3)c2cc1C | -9.75%
CC(C)c1nc(SCC(=O)N(C)CCOc2ccc(Cl)cc2)n[nH]1 | 34.8%
Cc1ccc2nc3sc(C(=O)O)cc3cc2c1 | 7.83%

Structure (SMILES) | inhibition
O=C(Nc1nc2c(s1)CCc1ccccc1-2)C1CC1 | 64% (active)
CCc1cc(=O)[nH]c(-n2nc(C)cc2NC(=O)Cc2cccs2)n1 | 101% (active)
Cc1nonc1C(=O)N1CCCC(C(=O)c2ccc(Oc3ccccc3)cc2)C1 (stereo not given) | 13.8%
CCc1ccc(CN(C)C(=O)c2cc(COc3cncc(Cl)c3)on2)cc1 | inactive
c1cncc(COC2CCCN(Cc3nc(-c4ccc5c(c4)OCO5)no3)C2)c1 (stereo not given) | 75.8% (active)
O=C(NNC1c2ccccc2-c2ccccc21)c1ccccc1 | 32.6%
CN(C(=O)c1cc(Cl)sc1Cl)c1ccc(-c2onc3c2CCc2ccccc2-3)cc1 | 35.5%
CN(Cc1ccc2cccc(O)c2n1)Cc1noc(C2CCC2)n1 | 98.5% (active)
CCOc1cc(C(=O)Nc2cc(C)nn2-c2nc(C)cc(=O)[nH]2)cc(OCC)c1OCC | 100% (active)
Cc1ccc(S(=O)(=O)NC(=O)c2cccc(F)c2)cc1C | 79% (active)
CCc1ccc(C(C)NS(=O)(=O)CC2CCCCC2)cc1 (stereo not given) | 24.7%
Fc1ccc(COc2ccc(-c3nnco3)cc2)c(Cl)c1 | 55.8% (active)
C#CCN(CC=C)C(=O)c1cc(COc2cccc(C(F)(F)F)c2)on1 | 26.3%
COc1cc(NC(=O)c2ccc(C)s2)cc(OC)c1OC | 6.84%
OCCC#Cc1ccc(CN2CCCC(Nc3ccccc3)C2)cc1 (stereo not given) | 70.9% (active)
O=C(CCCCl)Nc1nc(-c2ccc(F)cc2)cs1 | 12.9%
Cn1nc(C(F)(F)F)cc1-c1ccc(C(=O)O)s1 | 46.4%
CC(C)NC(=O)CSc1nnc(Nc2ccccc2Cl)s1 | 78.8% (active)
Brc1ccc2c(c1)CN(Cc1ccc3c(c1)OCO3)CO2 | 1.53%
O=C(Nc1ccc2c(c1)CCC2)C1CCN(C(=O)OCC(F)(F)F)CC1 | 49.5%
CN1CCc2c(sc(NC(=O)c3ccco3)c2-c2nc3ccccc3s2)C1 | inactive
COc1ccc2c(c1)c(CC(=O)O)c(C)n2C(=O)c1ccc(Cl)cc1 | 43.2%

Structure (SMILES) | inhibition
CC(C)c1ccc(NC=C2C(=O)OC(C)(C)OC2=O)cc1 | 85.2% (active)
COc1ccc(Cc2nc(-c3ccc(Br)cc3)no2)cc1 | -10.8%
O=C(Nc1ccnn1C1CCCCC1)c1c(O)cc(F)cc1F | 29.4%
Cc1nc2cc(NC(=O)C3CCCN(C(=O)OC(C)(C)C)C3)ccc2o1 (stereo not given) | 82.6% (active)
Cc1cc(C=Cc2ccc3cc(N(C)C)ccc3[n+]2C)c(C)n1-c1ccccc1 | inactive
COc1cccc(C(=O)Nc2cc(-c3cccs3)nn2-c2nc(C)cc(=O)[nH]2)c1OC | 100% (active)
CC(=O)Nc1sc2c(c1-c1nc3ccccc3s1)CCN(C(C)C)C2 | 68.3% (active)
O=C1/C(=C\c2ccc(Cl)cc2)COc2ccccc21 | 93.1% (active)
CC(C)c1nc(CNC(=O)c2cc(COc3c(F)cccc3F)on2)cs1 | 23.3%
Cc1ccc(N=C2NN=C(c3cc(F)ccc3F)CS2)c(C)c1 | 31.9%
O=C(Cc1cccc(Cl)c1)N1CCOC(COc2ccc(F)cc2)C1 (stereo not given) | 11.7%
Nc1[nH]c(N=Nc2nc3c(s2)CCCC3)c2ccccc12 | -27.1%
CCOc1ccc(NC(=O)c2nc(C)n(-c3ccc(Cl)cc3)n2)cc1 | 94.3% (active)
Cc1ccc(Cn2nc(-c3ccccc3)ccc2=O)cc1 | 70.6% (active)
O=C(NCCc1ccc(F)cc1)C1Cc2ccccc2O1 (stereo not given) | 70.3% (active)
CC(C)c1cc(-n2ccnc2)n2ncc(-c3ccccc3)c2n1 | inactive
CC(=O)/C(=N/Nc1ccccc1[N+](=O)[O-])Oc1ccc(Br)cc1 | -28.4%
CCCc1ccc(-c2ccc(NC(=O)C3COCCO3)cc2)cc1 (stereo not given) | 72.3% (active)
CC(C)(C)c1nnc2sc(SCC(=O)NCC3CCCCC3)nn2c1=O | 73.1% (active)
Cc1nc(NCCNC(=O)Nc2ccc(F)c(Cl)c2)cc(N2CCCC2)n1 | 58.8% (active)
COc1cccc(Nc2nc(C(N)Cc3ccc(Cl)cc3)cs2)n1 (stereo not given) | 80.4% (active)

From PubChem BioAssay AID1259343 (VanderVen Lab, College of Veterinary Medicine, Cornell …, 2017)
